An excerpt weighted towards active compounds, which were near 7.4% of everything screened.
ERK AVP inh: inhibitors of vasopressin-stimulated ERK signaling pathway; Potency, µM (doses to about 57.5 µM), without a hit: top-dose activity, negative = inhibition, most hits filed as inhibitors; HEK293-V1b, vasopressin-stimulated pERK AlphaScreen; 72,000 tested, 0.99% active; further: on the % scale 0 is the no-effect control and ±100 the full control effect; nearly all actives have a fitted effect of over 55% in size
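qHTS, compounds titrated on V1b-expressing HEK293 cells. Preincubation 30 min at 37C, vasopressin 25 nM for 5 min, lysis 10 min, bead incubation 5 hr at room temperature.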
HEK293 cAMP ctrl: raises cAMP in parental HEK293 cells, TSHR agonist counter-screen; parental HEK293 CNG cAMP sensor, membrane potential fluorescence; Potency, µM (titrated, usually from 57.1 µM), inactives show at the top dose activation, most hits filed as activators; AID 938; 73,000 tested, 2.5% active; further: % of control where 0% means no effect; nearly all actives have a fitted effect of over 55% in size
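Parental HEK 293 cells stably expressing a cAMP-gated CNG channel were loaded with membrane potential dye containing 100 uM RO 20-1724 for 60 min. Compound added for 30 min; depolarization read as fluorescence intensity at 590 nm.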
CRE-bla Fsk: modulators of forskolin-stimulated CRE signaling in CHO cells; CHO CRE-bla reporter (cAMP response element driving beta-lactamase), forskolin EC10, beta-lactamase ratio; Potency, µM (series often up to 38.2 µM), inactives show at the top dose activity change, negative = inhibition, hits mostly activators; 71,000 tested, 2.5% active; active means well fitted activation curve with a large enough effect in the signal ratio, with a control signal flat, not every such curve was filed as active; inconclusive means small, poorly fitted or top-dose-only effect, or effect the other way, or a change in a side signal; the % refers to the signal ratio; further: % of control where 0% means no effect
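AC50 values, positive or negative, reflect shifts in EC10 NKH 477-induced CRE-bla reporter activity in CHO cells. Incubation lasted 3 h at 37 °C before CCF4 substrate (2 h, room temperature) and ratiometric 460/530 nm reading.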
Tau filament bind: binds recombinant human tau filaments; 71,000 tested, 2% active; Potency, µM (series often up to 57.1 µM), without a hit: at the highest dose activity change, negative = inhibition; recombinant tau filaments, thioflavin S fluorescence, 15 h; filaments grown with octadecylsulfate alongside compound; P10636;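 further: on the % scale 0 is the no-effect control and ±100 the full control effect; actives lower thioflavin S fluorescence by blocking filaments or displacing dye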
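His-tagged recombinant human tau (exons 2, 3, 10; 1 uM final) fibrillized with 30 uM sodium octadecylsulfate, 15 h at 37 C, in pH 7.4 HEPES buffer with 10 uM thioflavine S and 5 mM DTT. Reduced ThS fluorescence (450/510 nm) marks activity.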
TSHR agonist: TSH receptor (human) agonism | P16473 | HEK293-CNG-TSHR cells (CNG channel as cAMP sensor), membrane potential dye, cAMP | Potency, µM (series often up to 57.1 µM), inactives show at the top dose activation, usual class: activators | 73,000 tested, 0.48% active; active means well fitted activation curve with a large enough effect in the main read-out, with a control signal flat, not every such curve was filed as active; inconclusive means small, poorly fitted or top-dose-only effect, or a change in a side signal; inactive means no such curve, though single readings can be large or run the other way; % of control where 0% means no effect;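 further: the control signal comes from parental cells without the receptor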
Target sequence (P16473 whole entry, looked up): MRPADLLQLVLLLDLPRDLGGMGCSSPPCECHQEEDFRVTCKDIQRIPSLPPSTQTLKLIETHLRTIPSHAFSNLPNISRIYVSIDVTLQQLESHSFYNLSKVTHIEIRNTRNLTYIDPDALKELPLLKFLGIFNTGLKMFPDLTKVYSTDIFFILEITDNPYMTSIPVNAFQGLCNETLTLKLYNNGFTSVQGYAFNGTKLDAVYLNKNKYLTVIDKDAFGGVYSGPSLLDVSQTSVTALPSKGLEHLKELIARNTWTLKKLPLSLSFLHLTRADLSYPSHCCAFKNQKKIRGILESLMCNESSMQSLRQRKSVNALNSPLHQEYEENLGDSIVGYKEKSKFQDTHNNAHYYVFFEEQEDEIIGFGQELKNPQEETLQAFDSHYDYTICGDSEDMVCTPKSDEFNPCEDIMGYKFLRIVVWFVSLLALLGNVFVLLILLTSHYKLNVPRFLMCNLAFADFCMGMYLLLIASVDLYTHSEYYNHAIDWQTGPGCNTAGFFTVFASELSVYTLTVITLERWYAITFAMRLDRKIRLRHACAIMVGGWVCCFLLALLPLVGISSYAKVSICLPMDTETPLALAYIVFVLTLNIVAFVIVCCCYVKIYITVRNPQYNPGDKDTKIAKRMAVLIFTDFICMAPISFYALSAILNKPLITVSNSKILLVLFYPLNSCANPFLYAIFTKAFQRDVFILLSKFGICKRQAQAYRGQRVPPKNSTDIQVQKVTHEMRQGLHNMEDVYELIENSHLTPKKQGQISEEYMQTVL
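cAMP rise detected as CNG-channel membrane depolarization by fluorescent dye (emission 590 nm), 30 min after compound, following 60 min dye loading containing 100 uM RO 20-1724 at room temperature. Cells: TSHR/CNG HEK 293, with parental CNG HEK 293 as control.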
* marks the source's active call; other numbers are inactive results; i = inactive; ? = inconclusive; nt = no result given; ! = a repeat was not active; [ ] = dose if it differs, or a comment. Unless noted, the call rests on the fitted dose curve; in most records, active means well fitted curve in the direction sought with a large enough effect; inconclusive means small, poorly fitted or top-dose-only effect, or another doubt; inactive means no such curve, though single readings can be large; an effect the other way counts as inactive or inconclusive. Potency means the concentration at half of the fitted maximal effect.

SMILES | ERK AVP inh | HEK293 cAMP ctrl | CRE-bla Fsk | Tau filament bind | TSHR agonist
CC(C)CO/N=C1/C[C@@H](O)[C@@H](O)[C@@H]2[C@@H]3C(=O)N([C@@H](C)c4ccccc4)C(=O)[C@H]3CC[C@H]12 | 1%[11.5 µM] | -7%[11.4 µM] | nt | nt | nt
Cc1c(C(=O)Nc2ccccc2)sc2nc(-c3ccccc3)cn12 | 5% | 32µM* | -9% | 190% | ?
N=C(N)SCCc1ccc(OCc2ccc([N+](=O)[O-])cc2)cc1 | ? | -12% | ? | 32µM* | -2%
COc1ccc2[nH]cc(CCNc3ccnc(-c4ccc5c(c4)OCO5)n3)c2c1 | 32µM* | ? | 17% | ? | ?
COc1cccc(-c2nn(C)c3sc(C(=O)Nc4ccc5c(c4)OCCO5)cc23)c1 | 17% | 15% | 1.3µM* | 59% | 29%
Cc1ccccc1-c1nc2cc(N)ccc2o1 | -5% | -9% | 11% | -12% | nt
O=C(Nc1ccc(SC(F)F)cc1)c1ccc2nccnc2c1 | 25µM* | 6% | 1% | 13µM* | 0%
O=C(c1ccc2nc(-c3ccco3)c(-c3ccco3)nc2c1)N1CCN(c2ccccc2)CC1 | ? | 5% | ? | 1µM* | 0%
CC1=C(C(=O)OCc2ccccc2)C(c2ccc(C3CCCCC3)cc2)NC(=O)N1CCCCCC(=O)O (configuration not stated) | 12% | 32µM* | ? | 3% | ?
Cc1cc(=O)cc(C)n1-c1ccccc1N1CCOCC1 | ? | -10% | ? | 7.9µM* | 4%
Cc1nc(N)sc1-c1csc(Nc2ccccn2)n1 | -11% | -23% | -2% | 25µM* | -22%
O=c1c2ccccc2nc(SCc2nnc(-c3ccccc3)o2)n1-c1ccc(F)cc1F | ? | ? | 3% | 22% | ?
N#Cc1cccc(-c2nc3cnc(N4CCOCC4)nc3n(C[C@H]3CCCO3)c2=O)c1 | -27% | ? | ? | 21% | ?
COCCN1Cc2cccc(C(=O)Nc3cc(OC)ccc3OC)c2C1=O | -5% | 6% | 10µM* | -12% | 12%
CCNc1ncc2nc(C)c(=O)n(CCC#N)c2n1 | ? | 1% | 13µM* | -1% | -2%
O=c1c2cccc3c2c(nn1CN1CCOCC1)-c1ccccc1-3 | -11% | 15% | 13µM* | -12% | 17%
CCc1ccccc1NC(=O)c1cc2sccc2n1C | ? | 32µM* | 3% | -17% | ?
CC1=C(C(=O)OCc2ccccc2)C(c2ccc(Cl)cc2)NC(=O)N1CCCCCC(=O)O (configuration not stated) | -7% | ? | ? | 5% | ?
Cc1ccc(C)c(N(C)S(=O)(=O)c2cccc3nsnc23)c1 | 17% | 17% | -3% | ? | nt
Nc1cc(Cl)c(N)cc1Cl | -19% | 2% | -3% | 25µM* | -1%
CC(=O)COc1ccc2c3c(c(=O)oc2c1)CCCC3 | -26% | 6% | 16µM* | 30% | -12%
COC(=O)c1c(C)n(-c2ccc(OC)cc2)c2ccc(O)cc12 | 25µM* | 4% | 16% | 119% | nt
COC(=O)c1ccccc1NC(=O)CSc1nnc(COc2cccc(OC)c2)n1C | 7% | 13µM* | 2% | 9% | ?
O=C(CSc1nnc(-c2ccccn2)n1Cc1ccco1)c1ccccc1 | 6% | 9% | -4% | 8% | 16%
CCn1c2ccccc2c2nnc(SCC(=O)NCCOC)nc21 | -4% | 2% | ? | 5% | 1%
SMILES | ERK AVP inh | HEK293 cAMP ctrl | CRE-bla Fsk | Tau filament bind | TSHR agonist
COC(=O)C/C=C\[C@@H](C)[C@@H](/C=N\O[C@@H](C)c1cc(-c2c(C)cc(C)cc2C)no1)OC | 10%[11.5 µM] | 26%[11.4 µM] | nt | nt | nt
CCCCN1CSC(=S)N(Cc2ccccc2)C1 | -11%[11.5 µM] | 5%[11.4 µM] | ? | 1%[11.4 µM] | -1%[11.4 µM]
O=C(c1cc(-c2ccccc2O)on1)N1CCc2ccccc2C1 | ? | 7% | 2% | 171% | -12%
N#Cc1c(NC(=O)c2ccncc2)sc2c1CCC2 | -9% | -1% | -5% | 16µM* | -2%
O=C(CN1CCOCC1)N1CCN(S(=O)(=O)c2ccccc2)C1c1ccccc1 (configuration not stated) | -16% | ? | ? | 1% | ?
N#Cc1c(C(F)(F)F)cc(-c2ccco2)nc1SCc1ccccn1 | 2% | 32µM* | ? | 52% | ?
Nc1ncnc2nc[nH]c12.Nc1ncnc2nc[nH]c12.[Cl][Pt]([Cl])([Cl])[Cl] | nt | 0%[11.4 µM] | 1%[7.6 µM] | 0%[11.4 µM] | -4%[11.4 µM]
C=CCNS(=O)(=O)c1ncnc2nc[nH]c12 | -7%[11.5 µM] | 1%[11.4 µM] | ? | 7%[11.4 µM] | 2%[11.4 µM]
CSCCC(Nc1ncnc2ccc(Br)cc12)C(=O)O (configuration not stated) | -17% | 2µM* | -6% | 6% | ?
COc1ccc(-c2nn(-c3ccccc3)cc2CO)cc1OC | -28% | -7%[11.4 µM] | ? | 14%[11.4 µM] | -7%[11.4 µM]
Cc1cccc(CNc2cc(-c3ccccc3CN(C)C)ncn2)c1 | ? | 29% | 5% | 6% | 28%
O=C(O)c1cc(=O)[nH]c(SCc2ccccc2)n1 | -12%[11.5 µM] | 2%[11.4 µM] | 4%[7.6 µM] | -7%[11.4 µM] | -4%[11.4 µM]
CN1CCN(C(=O)c2cc3nc(-c4ccc(Cl)cc4)cc(C(F)(F)F)n3n2)CC1 | -21% | 4%[11.4 µM] | ? | 2.5µM* | 3%[11.4 µM]
CN1CCN(c2nc(-c3cccnc3)nc3ccccc23)CC1 | -24% | 14% | 10µM*! | 22% | 21%
COC(=O)c1ccc(C2c3c(oc4cc(C)c(C)cc4c3=O)C(=O)N2CCCN(C)C)cc1 (configuration not stated) | -17% | 6% | -9% | 10µM* | 5%
CC(=O)Oc1cc(-c2coc3cc(OC(C)=O)c(OC(C)=O)c(OC(C)=O)c3c2=O)cc(OC(C)=O)c1OC(C)=O | -2% | nt | nt | nt | nt
Cc1cccc2cc(CN(CC3CCCO3)C(=O)c3ccncc3)c(=O)[nH]c12 (configuration not stated) | -12% | 1% | 5% | 8% | -3%
Cc1c(C(=O)OCc2ccccc2)[nH]c2c1C(=O)CC(c1ccco1)C2 (configuration not stated) | -7% | 10% | 0.79µM* | 138% | nt
CCc1c2c(nc3cccc(C(C)C)c13)-c1cccc(=O)n1C2 | -5% | 19% | 13µM* | -18% | 19%
Cc1ccc(C2C3=C(CC(C)(C)CC3=O)NC3=C2C(=O)CC(C)(C)C3)o1 | -13% | 3% | ? | 2% | 13µM*
